Consider 10 compounds from PubChem BioAssay (NCATS).

The nature of test [1]: qHTS for identification of novel therapeutic agents for treatment of microphthalmiaassociated transcription factor (MiT) renal cell carcinoma (RCC) (AID 1963991). The note with it: CellTiter-Glo, 48 h; for z-score: stronger effect = lower value; for Potency: active = Z-AUC below -0.8 in all three lines. In short, it runs like this: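 Curves over 11 concentrations were fitted to CellTiter-Glo luminescence, scaled between empty wells (0%) and DMSO (100%) viability. Cells were UOK109, UOK124 and UOK145 TFE3-fusion RCC lines at 500/well, exposed 48 hours at 37 C.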
On the technique in general: qHTS replaces the single test concentration by a dilution series.

A short description of test [2]: qHTS drug screen for cell cycle checkpoint inhibitors in PARPi-resistant BRCA-mutant ovarian cancer cell lines. (AID 1963452). The note with it: PEO1/OlaR viability, CellTiter-Glo luminescence, 96 h; for Z-AUC: stronger effect = lower value. The procedure, abridged:
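PEO1, PEO4 and PEO1/OlaR ovarian cancer cells, 600 per well, exposed 96 h at 37C to a dilution series. Viability read by CellTiter-Glo luminescence, normalized to DMSO and empty wells; activity summarized as Z-AUC.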

Setting [3] is: TFE3-RCC UOK109 viability, measured here: UOK109 Z-AUC.
Setting [4] is: TFE3-RCC viability, measured here: UOK124 Z-AUC.
[5] abbreviates: TFE3-RCC viability, measured here: UOK145 Z-AUC.
[6] abbreviates: measured here: PEO1 parental Z-AUC.

Molecules are shown by their SMILES. Inconclusive results are not listed. The source made the active and inactive calls. The call rests on the fitted dose curve.
Potency means the concentration at half of the fitted maximal effect.

In the case of `CC(C)(C)[C@H](NC(=O)c1ccc(N)c(Cl)c1)C(=O)N1CCC[C@@H]1C(=O)N[C@H](C#N)CC(=O)O`, the values for the z-score in test [1] (setting [3]), in test [1] (setting [4]) and in test [1] (setting [5]) were 1.53, 2.68 and 2.13, respectively.
As to `CC(O)(C#Cc1ccc2c(c1)N(c1nc(N)ncc1Cl)CC2)c1nccs1` (centres undefined), the Z-AUC was -0.29 (inactive) in test [2], -0.463 in test [2] (setting [6]) and -0.647 in test [2] (measured here: PEO4 Z-AUC).
For the compound `COc1ccc(C=Cc2cc(OC)c(OC)c(OC)c2)cc1NC(=O)[C@H](N)CO`, the Potency was 54.9 nM (active) in test [2] and 10.5 nM (active) in test [1] (TFE3-RCC UOK109 viability). The Z-AUC in test [2] (setting [6]) was -1.39; in test [2] (measured here: PEO4 Z-AUC) it was -1.42. Further, the z-score is -2.33 in test [1] (setting [3]), -3.86 in test [1] (setting [4]) and -1.55 in test [1] (setting [5]).
In the case of `Cc1ccc(O)c(C(CCN(C(C)C)C(C)C)c2ccccc2)c1` (centres undefined), the z-score in test [1] (setting [3]) is 0.603; in test [1] (setting [4]), 0.794; in test [1] (setting [5]) it was 0.77.
Consider `C#CCC(Cc1cnc2nc(N)nc(N)c2n1)c1ccc(C(=O)N[C@@H](CCC(=O)O)C(=O)O)cc1` (some centres undefined), for which the Potency in test [1] (TFE3-RCC UOK109 viability) was 132 nM (active). The z-score is -1.2 in test [1] (setting [3]), -2.51 in test [1] (setting [4]) and -2.95 in test [1] (setting [5]).
As for `C#C[C@]1(O)CC[C@@H]2[C@@H]3CCC4=CC(=O)CC[C@@H]4[C@H]3CC[C@@]21CC`, the z-score in test [1] (setting [3]) is 0.12; in test [1] (setting [4]), -0.0153; in test [1] (setting [5]), -0.174.
Turning to `Cn1c(Nc2ccc(C(F)(F)F)cc2)nc2cc(Oc3ccnc(-c4ncc(C(F)(F)F)[nH]4)c3)ccc21`, the figures for the Z-AUC in test [2], in test [2] (setting [6]) and in test [2] (measured here: PEO4 Z-AUC) were -0.152 (inactive), -0.11 and -1.19, respectively.
In the case of `N#Cc1c(NC(=O)c2cccc3ccccc23)sc2c1CCCC2`, the Z-AUC is -0.477 (inactive) in test [2], -0.695 in test [2] (setting [6]) and -0.753 in test [2] (measured here: PEO4 Z-AUC). In test [1] (TFE3-RCC UOK109 viability), the Potency is 833 nM (active). Also, the z-score in test [1] (setting [3]) is -1.37; in test [1] (setting [4]), -1.52; in test [1] (setting [5]), -1.31.
With `COC(=O)[C@@H]1CC2=CC(=O)CC[C@]2(C)[C@@]23O[C@@H]2C[C@@]2(C)[C@H](CC[C@@]24CCC(=O)O4)[C@@H]13`, the results for the z-score in test [1] (setting [3]), in test [1] (setting [4]) and in test [1] (setting [5]) were 0.222, 0.454 and 0.45, respectively.
For `O=C(O)C(=O)Nc1cccc(C2=NN=N[N]2)c1`, in that order: 0.225, 0.525 and 0.0651.
